Measurements published in PubChem BioAssay (NCATS).
Inconclusive results are not listed. Activity calls are given as the source filed them. The call rests on the fitted dose curve; in most records, active means well fitted cell-killing curve with a large enough effect; inconclusive means small, poorly fitted or top-dose-only effect, or effect the other way; inactive means no such curve, though single readings can be large or run the other way.

Test: Quantitative High-Throughput drug screen in 47 multiple myeloma cell lines against the NCATS MIPE library collection: KHM11_PLB cell viability assay (AID 1918962); further: nearly all actives have a fitted effect of over 35% in size
Settings: KHM11 myeloma cell viability, CellTiter-Glo ATP luminescence, 48 h; series mostly up to 45.8 µM
Source text: PI: Beverly A. Mock Ph.D.
Laboratory of Cancer Biology and Genetics,
Center for Cancer Research, National Cancer Institute,
National Institute of Health, Bethesda, Maryland
Drug resistance and disease progression are common in multiple myeloma (MM) patients, underscoring the need for new therapeutic combinations. […] We hypothesized that effective combinations would reduce MYC expression and enhance p16 activity. […] These preclinical data identify potentially useful drug combinations for evaluation in drug-resistant MM and reveal potential mechanisms of combined drug sensitivity.
Described herein is the primary MIPE qHTS used to cherrypick compounds. Validated compounds were then further tested for potential synergistic activiy.
[1] Peat TJ, Gaikwad SM, Dubois W, Gyabaah-Kessie N, Zhang S, Gorjifard S, Phyo Z, Andres M, Hughitt VK, Simpson RM, Miller MA, Girvin AT, Taylor A, Williams D, D'Antonio N, Zhang Y, Rajagopalan A, Flietner E, Wilson K, Zhang X, Shinn P, Klumpp-Thomas C, McKnight C, Itkin Z, Chen L, Kazandijian D, Zhang J, Michalowski AM, Simmons JK, Keats J, Thomas CJ, Mock BA. Drug combinations identified by high-throughput screening promote cell cycle transition and upregulate Smad pathways in myeloma. Cancer Lett. 2023 Aug 1;568:216284. doi: 10.1016/j.canlet.2023.216284. Epub 2023 Jun 24. PMID: 37356470; PMCID: PMC10408729.
SEQUENCE No. (e.g., 1, 2, 3, etc.); […] (e.g., Cells, Incubation, Reagent, etc.); VALUE and DESCRIPTION.
1; Cells; 5 uL; white, solid bottom 1536-well Greiner assay plate.
2; Compounds; 23 nL; Kalypsis pin tool (Wako USA) equipped with a 1536-well pin head to transfer to the assay plates.
3; Incubation; 48 hours; 37C incubation.
4; Reagent;5uL; CellTiter Glo (Promega).
5; Detector; 425V; Luminescence; Viewlux PerkinElmer.
NOTES (numbers refer to Sequence numbers above)
1. The cell-based screening methods employed in this study were like those previously published. Briefly, the corresponding myeloma cell lines were screened in 1,536-well plates with 500 cells, 5-uL per well for inhibition of cell viability (assessed by measuring ATP levels with CellTiterGlo).
2. NCATS MIPE 4.0 library of approved and investigational drugs were added using the Kalypsis pin tool. Wells treated with DMSO only for 100% viability and media only wells for 0% viability were used as controls.
3. The assay plates were covered and incubated for 48 hours in a 37C, 5% CO2 incubator with controlled humidity.
4. After 48 hours, CellTilter-GloTM luminescent substrate mix (Promega) reagent was added to the assay plate and plates we incubated for 5 min at room temperature.
5. Signal was measured as median relative luminescence units on a ViewLux (PerkinElmer) multiplate reader.
[1] Heske CM, Davis MI, Baumgart JT, Wilson K, Gormally MV, Chen L, Zhang X, Ceribelli M, Duveau DY, Guha R, Ferrer M, Arnaldez FI, Ji J, Tran HL, Zhang Y, Mendoza A, Helman LJ, Thomas CJ. Matrix Screen Identifies Synergistic Combination of PARP Inhibitors and Nicotinamide Phosphoribosyltransferase (NAMPT) Inhibitors in Ewing Sarcoma. Clin Cancer Res. 2017 Dec 1;23(23):7301-7311. doi: 10.1158/1078-0432.CCR-17-1121. Epub 2017 Sep 12. PMID: 28899971; PMCID: PMC6636827.
Potency means the concentration at half of the fitted maximal effect.

Row | SMILES | Potency
1 | O=C(Nc1ccccc1-c1cn2c(CN3CCNCC3)csc2n1)c1cnc2ccccc2n1 | 8.33 µM (active)
2 | Oc1ccc(C2CCN(c3ccnc4ccccc34)CC2)cc1O | 8.33 µM (active)
3 | COC[C@@H](c1ccc(C(F)(F)F)cc1)N1CCN(C2(C)CCN(C(=O)c3c(C)ncnc3C)CC2)C[C@H]1C | inactive
4 | CN(C)c1cc(NC(=O)CNC(C)(C)C)c(O)c2c1C[C@@H]1C[C@H]3[C@H](N(C)C)C(=O)C(C(N)=O)=C(O)[C@@]3(O)C(=O)C1=C2O | inactive
5 | O=C(CCCCCCC(=O)Nc1ccccc1)NO | 7.43 µM (active)
6 | NC[C@@H]1O[C@@H](O[C@H]2[C@@H](O)[C@H](O[C@@H]3[C@@H](O)[C@@H](N)C[C@H](N)[C@H]3O[C@H]3O[C@H](CN)[C@@H](O)[C@@H](O)[C@H]3N)O[C@H]2CO)[C@H](N)[C@@H](O)[C@@H]1O | inactive
7 | O=C1NC(=O)C(=Cc2ccc3c(c2)OC(F)(F)O3)S1 | 13.2 µM (active)
8 | CN(C[C@@H]1COCCO1)S(=O)(=O)Nc1ccc2ccc3ncc(-c4cnn(C)c4)cc3c(=O)c2c1 | 0.743 µM (active)
9 | CON=C(C(=O)N[C@@H]1C(=O)N2C(C(=O)OCOC(=O)C(C)(C)C)=C(C=Cc3scnc3C)CS[C@H]12)c1csc(N)n1 | 18.7 µM (active)
10 | CO[C@H]1C=CC=C(C)C(=O)NC2=CC(=O)C(NCCN(C)C)=C(C[C@@H](C)C[C@H](OC)[C@@H](O)[C@@H](C)C=C(C)[C@@H]1OC(N)=O)C2=O | 0.0372 µM (active)
11 | C=C1C(=O)[C@@]23C(CC[C@@H]1[C@H]2O)[C@@]12CO[C@]3(O)[C@@H](O)[C@@H]1C(C)(C)CC[C@@H]2O (stereo not given in full) | 5.26 µM (active)
12 | CO[C@@H](C(=O)N1Cc2[nH]nc(NC(=O)c3ccc(N4CCN(C)CC4)cc3)c2C1)c1ccccc1 | 10.5 µM (active)
13 | O=C(O)C=Cc1ccc(O)c(O)c1 | inactive
14 | Cc1c(NC(=O)c2ccc(C(C)(C)C)cc2)cccc1-c1cn(C)c(=O)c(Nc2ccc(C(=O)N3CCOCC3)cc2)n1 | inactive
15 | COc1cccc2c1CCCC2CCCN1CCN(C2CCCCC2)CC1 (stereo not given) | 18.7 µM (active)
16 | N#C[C@H]1C[C@H]2C[C@@H]2N1C(=O)[C@@H](N)C12CC3CC(CC(O)(C3)C1)C2 | inactive
17 | CC1(C)CCC[C@@]2(C)[C@@H]1CC[C@@]1(C)OC(=O)C[C@H]21 | inactive
18 | O=C1C(Cl)=C(NCCN2CCOCC2)C(=O)c2ncccc21 | 9.35 µM (active)
19 | COc1cc2nc(-c3ccc(N4CCN(C)CC4)cc3)nc(NCCN3CCOCC3)c2cc1OC | 0.235 µM (active)
20 | CO[C@H]1C[C@@H]2CC[C@@H](C)[C@@](O)(O2)C(=O)C(=O)N2CCCC[C@@H]2C(=O)O[C@H]([C@H](C)C[C@@H]2CC[C@H](OCCO)[C@H](OC)C2)CC(=O)[C@H](C)C=C(C)[C@@H](O)[C@@H](OC)C(=O)[C@H](C)C[C@H](C)C=CC=CC=C1C | inactive

Row | SMILES | Potency
21 | CC(C)OC(=O)C(C)(C)Oc1ccc(C(=O)c2ccc(Cl)cc2)cc1 | 26.4 µM (active)
22 | c1ccc2c(Cc3c[nH]c4ccccc34)c[nH]c2c1 | 4.18 µM (active)
23 | OC[C@H]1O[C@@H](n2cnc3c2NC=NC[C@@H]3O)C[C@H]1O | inactive
24 | O=c1ccn([C@@H]2O[C@H](CO)[C@H](O)[C@H]2O)c(=O)[nH]1 | inactive
25 | NC(CO)(CO)CCc1ccc(Sc2cccc(OCc3ccccc3)c2)cc1Cl | 7.43 µM (active)
26 | CC(=O)O[C@]1(C(C)=O)CC[C@@H]2[C@@H]3C[C@H](C)C4=CC(=O)CC[C@]4(C)[C@H]3CC[C@@]21C | inactive
27 | O=C(O)c1ccc(-c2cc3cccnc3c(-c3ccc4nonc4c3)n2)cc1 | 20.9 µM (active)
28 | Oc1ccc(C2=Cc3ccc(O)cc3OC2)cc1 | 5.26 µM (active)
29 | CC(C)(C)COc1ccc(-n2cc(C(=O)O)cn2)cc1C#N | inactive
30 | O=C(NCc1ccncc1)C12C[C@H]3C[C@@H](C1)CC(c1ccc(Cl)cc1)(C3)C2 | inactive
31 | COc1ccc(-c2cc(=O)c3c(O)cc(O)cc3o2)cc1O | 10.5 µM (active)
32 | COc1ccc(-n2c(C)c([N+](=O)[O-])c3ccc(O)cc32)cc1 | inactive
33 | C[C@]12CC[C@@H]3c4ccc(O)cc4C[C@@H](CCCCCCCCCS(=O)CCCC(F)(F)C(F)(F)F)[C@H]3[C@H]1CC[C@H]2O (stereo not given in full) | inactive
34 | CC(=O)Nc1ccc([C@H](C)C(=O)Nc2ncc(C(C)C)s2)cc1 | 4.69 µM (active)
35 | C[C@]12CCC3c4ccc(O)cc4CCC3C1CCC2=O (stereo not given in full) | inactive
36 | Nc1ncnc2c1nc(Cl)n2[C@@H]1O[C@H](CO)[C@@H](O)[C@@H]1O | 6.62 µM (active)
37 | COCCOC(=O)C1=C(C)NC2=C(C(=O)CC(c3ccccc3OC)C2)C1c1cccc(O)c1 (stereo not given) | 11.8 µM (active)
38 | CC(=O)N(C)C1(c2ccccc2)CCN(CCC[C@]2(c3ccc(Cl)c(Cl)c3)CCCN(C(=O)c3ccccc3)C2)CC1 | 16.6 µM (active)
39 | CC(=O)OC1C(C)OC(Oc2c(-c3ccc(O)cc3)oc3cc(O)cc(O)c3c2=O)C(O)C1OC(C)=O (stereo not given) | inactive
40 | CC(C)(C)c1cc(C(=O)O)c(NC(=O)Nc2ccc3[nH]ncc3c2)s1 | inactive
